Source: PubChem
An excerpt weighted towards active compounds, which were near 14% of everything screened.
Pf growth 96h: P. falciparum growth inhibition at 96 hours; Potency, µM (titrated, usually from 28.7 µM), inactives show top-dose activity change, negative = inhibition, most hits filed as inhibitors; AID 504834; P. falciparum luciferase reporter growth, 96 h; 320,000 compounds, 6.9% hits; note: potency is the fitted concentration of half-maximal effect
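96 h incubation, 37 C, 5% CO2, of luciferase-reporter P. falciparum-infected RBCs (2% hematocrit, 0.05% parasitemia final) with test compounds; endpoint luminescence.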
HCMV antiviral: inhibitors of human cytomegalovirus | activity change, negative = inhibition, % at 57.5 µM | HFF cells, HCMV-luciferase reporter, 72 h; hits give low values | AID 1259415 | 410,000 compounds, 4.5% hits; in the data active = activity change below about -60%; inconclusive = no clear call, values can overlap the other calls; inactive = above about -39%
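HFF cells seeded 16 h at 37C, treated with compounds, infected with luciferase-reporter HCMV at MOI 1 PFU/cell; luciferase read at 72 h post infection, normalized to buffer-only and Salinomycin controls.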
Sm TGR inh: blocks Schistosoma mansoni thioredoxin glutathione reductase; Potency, µM (doses to about 114 µM), inactives show at the top dose activity change, negative = inhibition, most hits filed as inhibitors; Q962Y6; purified TGR, DTNB reduction, TNB absorbance 405 nm; 360,000 compounds, 3% hits; note: potency is the fitted concentration of half-maximal effect; nearly all actives have a fitted effect of over 60% in size
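TGR 20 nM + NADPH 100 uM (dispensed conc.), cpd preinc 15 min RT; start with NADPH (500 uM addition) then DTNB (15 mM addition). Kinetic TNB absorbance, 405 nm filter. Four-parameter Hill fit across titration.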
Giardia FBPA inh: inhibitors of Giardia lamblia fructose-1,6-bisphosphate aldolase; purified Giardia FBPA; Potency, µM (titrated, usually from 59.6 µM), for inactives: at the top dose activity, negative = inhibition, usual class: inhibitors; 290,000 compounds, 0.71% hits; note: potency is the fitted concentration of half-maximal effect; nearly all actives have a fitted effect of over 55% in size
Target sequence (A8B2U2 whole entry, looked up): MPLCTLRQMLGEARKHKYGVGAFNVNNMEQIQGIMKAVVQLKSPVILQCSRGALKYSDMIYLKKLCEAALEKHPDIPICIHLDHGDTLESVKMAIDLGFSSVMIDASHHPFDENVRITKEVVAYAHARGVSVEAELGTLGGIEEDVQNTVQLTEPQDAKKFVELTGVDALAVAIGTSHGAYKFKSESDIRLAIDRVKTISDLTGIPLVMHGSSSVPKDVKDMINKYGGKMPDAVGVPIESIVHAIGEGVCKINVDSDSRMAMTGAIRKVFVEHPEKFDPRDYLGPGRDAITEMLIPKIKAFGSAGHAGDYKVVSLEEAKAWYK
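40 nM FBPA preincubated 10 min at RT with compound (up to 57.5 uM final), then substrate plus GAPDH/TPI/NAD/arsenate coupling and diaphorase/resazurin added. Fluorescence read after 20 min at RT, 525/598 nm.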
Pf growth 48h: P. falciparum growth inhibition at 48 hours (one generation); P. falciparum luciferase growth in erythrocytes, 48 h; Potency, µM (highest dose often 28.7 µM), for inactives: at the top dose activity change, negative = inhibition, most hits filed as inhibitors; 310,000 compounds, 5.9% hits; AID 504832; note: potency is the fitted concentration of half-maximal effect
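Luciferase-expressing parasites in RBCs, 2% Hct / 0.1% parasitemia final; RPMI 1640 + 0.5% Albumax; 37 C, 5% CO2, one generation; luminescence read-out, lower signal = inhibition.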
Active calls of the source: *; [ ] = another dose, or the depositor's remark. Unless noted, calls come from the whole dose curve; as a rule, active = well fitted curve in the direction sought with a large enough effect; inconclusive = small, poorly fitted or top-dose-only effect, or another doubt; inactive = no such curve, though single readings can be large; an effect the other way counts as inactive or inconclusive. % is set by controls: 0 for no effect and ±100 for the full control effect.

Screening Cc1cc[n+](C(C)C(=O)c2ccc(Cl)cc2)cc1 (centres undefined) returned Pf growth 96h 8%, HCMV antiviral -24, Sm TGR inh -7%, Giardia FBPA inh -2% and Pf growth 48h inconclusive.
For Cn1c(=O)c(C(=O)COC(=O)c2cc(C(F)(F)F)nc3c(C(F)(F)F)cccc23)c(N)n(Cc2ccccc2)c1=O the results were Giardia FBPA inh 3%.
`Cc1ccc(C(C)C)c(OCc2ccc(C(=O)N/N=C/c3cccc(O)c3O)cc2)c1` gave Pf growth 96h 2.6µM*, Sm TGR inh -5%, Giardia FBPA inh inconclusive and Pf growth 48h 1.7µM*.
For Cc1ccc(C(=O)NCCc2ccccc2)cc1N1CCCC1=O the results were Pf growth 96h inconclusive, Sm TGR inh -8% and Pf growth 48h 33%.
For COc1ccc(C(=O)N/N=C\c2ccoc2)cc1 the results were Pf growth 96h 4.7µM*, HCMV antiviral 26, Sm TGR inh -26%, Giardia FBPA inh -3% and Pf growth 48h 6%.
For O=C(NCCCCl)C1CC(=O)N(CCc2ccc(F)cc2)C1 (centres undefined) the results were Pf growth 96h 23%, HCMV antiviral 9, Sm TGR inh -1%, Giardia FBPA inh -3% and Pf growth 48h 9%.
For COc1ccc(S(=O)(=O)n2nc(OC(C)=O)cc2N(C(C)=O)C(C)=O)cc1 the results were Pf growth 96h 101%, HCMV antiviral 14, Sm TGR inh 22µM*, Giardia FBPA inh 13% and Pf growth 48h 58%.
For Cc1nn2c(N3CCN(C)CC3)c3c(nc2c1-c1ccccc1)CCCC3 the results were Pf growth 96h 9.3µM*, HCMV antiviral -17, Sm TGR inh -12%, Giardia FBPA inh 4% and Pf growth 48h 66%.
`COc1cc2cc(CNc3ccccc3)c(=O)n(CC(=O)Nc3ccccc3)c2cc1OC` gave HCMV antiviral 8 and Sm TGR inh -17%.
Screening CCN(CC(=O)Nc1c(F)cccc1F)C(=O)CCNS(=O)(=O)c1ccccc1C(F)(F)F returned Pf growth 96h -6%, HCMV antiviral -8, Sm TGR inh -1% and Pf growth 48h inconclusive.
Screening O=C(Nc1cccc2ccccc12)c1ccc([N+](=O)[O-])o1 returned Pf growth 96h 5.2µM*, HCMV antiviral inconclusive, Sm TGR inh inconclusive, Giardia FBPA inh -4% and Pf growth 48h inconclusive.
`N#CCc1c(C#N)c(N)nc(N2CCN(c3ccc(F)cc3)CC2)c1C#N` gave HCMV antiviral -21, Sm TGR inh -19%, Giardia FBPA inh -26% and Pf growth 48h 9.3µM*.
For COc1cc(/C=C/c2ccc3cccc(O)c3n2)ccc1O the results were Pf growth 96h inconclusive, HCMV antiviral 86, Sm TGR inh -3%, Giardia FBPA inh -9% and Pf growth 48h -61%.
For CCOc1cc(C(c2c(C)[nH][nH]c2=O)c2c(C)[nH][nH]c2=O)cc(Cl)c1O the results were Pf growth 96h inconclusive, HCMV antiviral 1, Sm TGR inh 35µM*, Giardia FBPA inh inconclusive and Pf growth 48h 3%[0.00184 µM].
COC(=O)[C@H]1C[C@@H]1[C@H](NC(=O)c1cc(C)nn1C)c1ccccc1 was read as Giardia FBPA inh 4%.
Screening COc1ccccc1N1CCN(C(=O)CSc2ccc3c(C)cc(C)nc3n2)CC1 returned Pf growth 96h 48%, HCMV antiviral -3, Sm TGR inh -21%, Giardia FBPA inh -7% and Pf growth 48h 10µM*.
For COc1cc(/C=C/C(=O)c2ccc(NS(=O)(=O)c3ccc(C)cc3)cc2)cc(OC)c1O the results were Pf growth 96h inconclusive, HCMV antiviral -101*, Sm TGR inh -18%, Giardia FBPA inh -13% and Pf growth 48h 12µM*.
Screening COc1ccc(OC)c(C2CC(=O)Nc3ccc4ccccc4c32)c1 (centres undefined) returned HCMV antiviral 10 and Sm TGR inh -5%.
Screening Cc1cccc2c1-c1sc(C(=O)NCc3ccc(Cl)cc3)cc1CO2 returned HCMV antiviral -16 and Sm TGR inh 9%.
